These results are taken from PubChem BioAssay (Tox21).

Several values for one entry are separate records, joined by “and”; a condition that tells them apart may be missing. Identical values can stand only once. Inconclusive results are not listed. Some compounds were tested as several samples or in several runs, with calls that do not always agree. Activity calls are given as the source filed them. The call rests on the fitted dose curve; in most records, active means well fitted cell-killing curve with a large enough effect in the repeat runs; inconclusive means weak or mixed curves, or effect the other way; inactive means flat fitted curve, though single readings scatter.
On the % scale 0 is the no-effect control and ±100 the full control effect; potency means the concentration at half of the fitted maximal effect.

This assay is described as follows: qHTS RealTime-Glo MT Cell Viability Assay in HepG2 cells - 40 hour (AID 1224870). Further: nearly all actives have a fitted effect of over 50% in size. As to conditions: RealTime-Glo luminescence; series mostly up to 76.8 µM; activity change, negative = cytotoxic: at the top concentration. An excerpt:
National Center for Advancing Translational Sciences [NCATS]
NIH Chemical Genomics Center [NCGC]
U.S. Environmental Protection Agency [EPA]
National Institutes of Environmental Health Sciences [NIEHS]
National Toxicology Program [NTP]
U.S. Food and Drug Administration [FDA]
Measure of cell viability is critical in the cell-base assay. Analysis of cell viability is necessary for the characterization of cell responses to cytotoxic drugs and environmental stress. A RealTime-Glo MT Cell Viability Assay to monitor cell viability in real time of continues cell culture during 40 hours of compound treatment was used to screen Tox21 10K library compounds in HepG2 cells. The RealTime-Glo MT Cell Viability Assay is a nonlytic, homogeneous, bioluminescent method to measure cell viability in real time using a simple, plate-based method. The assay involves adding NanoLuc luciferase and a cell-permeant prosubstrate to cells in culture. Viable cells reduce the proprietary prosubstrate to generate a substrate for NanoLuc luciferase. This substrate diffuses from cells into the surrounding culture medium, where it is rapidly used by the NanoLuc Enzyme to produce a luminescent signal. The signal correlates with the number of viable cells, making the assay well suited for cytotoxicity studies.
Tox21 Assay Protocol Summary:
The mixture of HepG2 cell suspension and reagents were dispensed at 600cells/6 ul/well in 1536-well tissue culture treated black solid bottom plates using a Multidrop dispenser. After the assay plates were incubated at a 37 C/5% CO2 incubator for 5 hours, 23 nL of compounds dissolved in DMSO, positive and negative controls was transferred to the assay plate by a pintool work station. The plates were incubated at 37 C for 40 hours. The luminescence intensity were measured at 0h, 8h, 16h, 24h, 32h and 40h time points using ViewLux plate reader during compound treatment.
(Quantitative high-throughput screening tests each substance at several concentrations.)
For `c1ccc2n[nH]nc2c1`, the Potency entry was “inactive”.
For the compound `Cc1cc(Cc2cc(C)cc(C(C)(C)C)c2O)c(O)c(C(C)(C)C)c1`, the Potency was 55.2 µM (active) and 49 µM (active).
For `CC1=CC(=O)c2ccccc2C1=O`, the Potency was 49 µM (active).
As for `O=C(Cl)c1cccc(C(=O)Cl)c1`, the Potency entry is “inactive”.
Regarding `CC1=C(C=O)C(C)(C)CC=C1`, the “activity change, negative = cytotoxic” value was -1.68% (inactive).
Consider `COc1ccc(CCN2CCC(Nc3nc4ccccc4n3Cc3ccc(F)cc3)CC2)cc1`, for which the Potency was 15.8 µM (active) and 10.7 µM (active).
Take `CO[Si](OC)(OC)c1ccccc1`: the “activity change, negative = cytotoxic” value was -1.42% (inactive).
For the compound `CC[C@]1(O)C[C@@H]2CN(CCc3c([nH]c4ccccc34)[C@@](C(=O)OC)(c3cc4c(cc3OC)N(C)[C@H]3[C@@](O)(C(=O)OC)[C@H](OC(C)=O)[C@]5(CC)C=CCN6CC[C@]43[C@@H]65)C2)C1`, the Potency entry was “inactive”.
As to `O=C(Nc1ccccc1SSc1ccccc1NC(=O)c1ccccc1)c1ccccc1`, the “activity change, negative = cytotoxic” value was 0.583% (inactive).
Regarding `CC(=O)N[C@@H](CS)C(=O)O`, the Potency entry was “inactive”.
In the case of `CCOc1ccc2c(c1)C(C)=CC(C)(C)N2`, the “activity change, negative = cytotoxic” value is -0.549% (inactive).
In the case of `CCCOC(=O)c1cc(O)c(O)c(O)c1`, the Potency result was “inactive”.
For the compound `Cc1cc(C(C)(C)C)c(O)c(C(C)(C)C)c1`, the Potency entry was “inactive”.
On to `Cc1ccc(-c2cc(C(F)(F)F)nn2-c2ccc(S(N)(=O)=O)cc2)cc1`, for which the Potency was 49 µM (active) and inactive.
Regarding `O=c1n(CC2CO2)c(=O)n(CC2CO2)c(=O)n1CC1CO1` (stereo not given), the Potency entry was “inactive”.
Consider `O=C(O)c1cccc(C(=O)O)c1`, for which the Potency entry is “inactive”.
As to `COC(=O)[C@H]1[C@H]2C[C@@H]3c4[nH]c5cc(OC)ccc5c4CCN3C[C@H]2C[C@@H](OC(=O)c2cc(OC)c(OC)c(OC)c2)[C@@H]1OC`, the “activity change, negative = cytotoxic” value is -20.2% [at 35.3 µM] (inactive).
In the case of `Cc1cccc2n[nH]nc12`, the Potency result is “inactive”.
For `CCN(CC)C(=S)SSC(=S)N(CC)CC`, the Potency is 0.1 µM (active).
For `CCCNC(C)C(=O)Nc1ccccc1C` (stereo not given), the “activity change, negative = cytotoxic” value is 1.39% [at 35.3 µM] (inactive).
On to `CC(C)C(=O)c1c(C(C)C)nn2ccccc12`, for which the “activity change, negative = cytotoxic” value was 2.09% [at 35.3 µM] (inactive).
For the compound `O=C1NCC2(CCN(CCc3ccccc3)CC2)O1`, the “activity change, negative = cytotoxic” value is 3.17% [at 35.3 µM] (inactive).
Still for that read-out and setting: the same measure for `C=CS(=O)(=O)O`: 0.974% (inactive).
In the case of `CNC1(C)C2CCC(C2)C1(C)C` (stereo not given), the “activity change, negative = cytotoxic” value was 0.0386% [at 35.3 µM] (inactive).
Regarding `C[N+]1([O-])CCOCC1`, the “activity change, negative = cytotoxic” value was -1.51% (inactive).
Regarding `O=C(OCc1ccccc1)c1ccc(O)cc1`, the Potency result was “inactive”.
For the compound `Nc1ccc2cc3ccccc3cc2c1`, the Potency result is “inactive”.
For `OCC(CO)N[C@H]1C[C@](O)(CO)[C@@H](O)[C@H](O)[C@H]1O`, the “activity change, negative = cytotoxic” value is -0.0885% [at 35.3 µM] (inactive).
For `Cc1cc(OCCOCC[N+](C)(C)Cc2ccccc2)ccc1C(C)(C)CC(C)(C)C`, the Potency is 12.2 µM (active) and 8.49 µM (active).
As to `BrC1CCC(Br)C(Br)CCC(Br)C(Br)CCC1Br` (stereo not given), the “activity change, negative = cytotoxic” value is -20.2% (inactive).
For the compound `Oc1c(Cl)cc(Cl)c(Cl)c1Cc1c(O)c(Cl)cc(Cl)c1Cl`, the Potency result is “inactive and 38.9 µM (active)”.
As to `CCCCCCC(O)CCCCCCCCCCC(=O)O` (stereo not given), the Potency entry was “inactive”.
Consider `C=C(C)C1CC=C(C)C(OC(C)=O)C1` (stereo not given), for which the Potency entry was “inactive”.
`CC(=O)O[C@]1(C(C)=O)CC[C@H]2[C@@H]3C[C@H](C)C4=CC(=O)CC[C@]4(C)[C@H]3CC[C@@]21C`: the Potency entry was “inactive”.
Take `CC(=O)OCCOCCOCCOC(C)=O`: the Potency entry is “inactive”.
`CC(C)CCCCCCc1ccc(O)cc1`: the Potency was 25 µM (active) and inactive.
On to `C1COC(NC(C2CC2)C2CC2)=N1`, for which the “activity change, negative = cytotoxic” value was -5.3% [at 35.3 µM] (inactive).
Take `CCCC(=O)c1ccccc1`: the “activity change, negative = cytotoxic” value was 2.08% (inactive).
Still for that read-out and setting: the same measure for `CC(C)(C)c1ccc(O)c(C(C)(C)C)c1`: -23.4% (inactive).
Turning to `O=C(O)c1cc(Cl)cc(Cl)c1`, the “activity change, negative = cytotoxic” value was 0.0471% (inactive).
